Compound activity: PubChem, National Center for Advancing Translational Sciences (NCATS)
GALK inhibitor: blocks human galactokinase activity. P51570. Potency, µM (doses to about 57.5 µM), for inactives: at the highest dose activity change, negative = inhibition, usual class: inhibitors. AID 1868. Purified GALK, Kinase-Glo residual ATP luminescence. 0.007% of 270,000 active; further: potency means the concentration at half of the fitted maximal effect
Target sequence (P51570 whole entry, looked up): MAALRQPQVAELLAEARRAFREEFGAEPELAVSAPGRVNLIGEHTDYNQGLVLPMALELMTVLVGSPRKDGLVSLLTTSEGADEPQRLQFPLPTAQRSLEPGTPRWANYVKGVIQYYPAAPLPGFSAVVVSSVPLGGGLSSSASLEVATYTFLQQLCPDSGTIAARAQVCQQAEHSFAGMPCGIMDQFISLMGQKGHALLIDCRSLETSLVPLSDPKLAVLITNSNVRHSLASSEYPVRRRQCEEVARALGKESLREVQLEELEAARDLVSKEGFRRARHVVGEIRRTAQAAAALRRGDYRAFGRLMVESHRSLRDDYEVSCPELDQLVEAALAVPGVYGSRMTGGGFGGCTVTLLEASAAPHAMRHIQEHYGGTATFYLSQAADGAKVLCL
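ATP-depletion format; final 35 uM ATP, 100 uM D-galactose, 5 nM enzyme; pH 8.0 HEPES/Mg2+ buffer; 60 min RT; luminescence read 10 min after detection reagent.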
TrxR1 inh: inhibitors of rat thioredoxin reductase 1; recombinant rTrxR1, NADPH fluorescence consumption, selenite substrate; O89049; 1% of 390,000 active; Potency, µM (highest dose often 114 µM), for inactives: at the highest dose activity change, negative = inhibition, usual class: inhibitors; further: potency means the concentration at half of the fitted maximal effect; nearly all actives have a fitted effect of over 65% in size
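Rat TrxR1 (90 nM in the dispensed reagent) was pre-reduced with 400 uM NADPH for 5 min at room temperature, then incubated with compound for 15 min. After 400 uM selenite was added, NADPH fluorescence (Ex 340/Em 450 nm) was followed for 8 min.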
Eya2 phos inh: blocks the phosphatase activity of human Eya2; recombinant Eya2, OMFP fluorescence dephosphorylation (OMFP is methylfluorescein phosphate); Potency, µM (titrated, usually from 76.9 µM), for the others: at the top dose activity, negative = inhibition, usual class: inhibitors; AID 488837; 0.006% of 330,000 active; further: potency means the concentration at half of the fitted maximal effect
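Eya2 protein (added as 0.2 uM solution) was preincubated with compound for 10 min at ambient temperature in 50 mM HEPES pH 7.5, 50 mM NaCl, 5 uM MgCl2, 0.05% BSA, 1 mM DTT. OMFP (added at 50 uM) then reacted 10 min; fluorescence read at 485/525 nm.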
CtBP-E1A blk: blocks the CtBP interaction with E1A | 0.49% of 340,000 active | activity change, % (test concentration not listed) | AlphaScreen GST-E1A/His-CtBP binding, 1536-well; hits give low values; in the data active means activity change below about -65%; inconclusive means mostly about -30% to -63%
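Steps: dispense buffer (Tris pH 8.0, NaCl 300 mM, TCEP 1 mM, BSA, Tween 20); add 5X protein mix (GST-E1A, His-CtBP, 125 nM each); pin 23 nL compound; 2 h at 37 °C, dark; add 5X beads (50 ug/mL); 1 h; read.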
Six1-Eya2 inh: inhibitors of human Six1/Eya2 interaction; AlphaScreen GST-Six1/His-Eya2 binding, biochemical; hits give low values; activity change, % (concentration not given with the values); 0.56% of 360,000 active; AID 651725; in the data active means activity change below about -65%; inconclusive means mostly about -30% to -63%
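AlphaScreen with GST-Six1 and His-Eya2 (5X mix: 250 nM and 500 nM), glutathione donor and nickel acceptor beads; buffer 50 mM Tris pH 8.0, 300 mM NaCl, 1 mM TCEP; 1 h at 37 C in the dark.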
TrxR1 substrate: rat thioredoxin reductase 1 substrate activity; AID 588456; purified TrxR1 substrate turnover, NADPH consumption readout; Potency, µM (doses to about 114 µM), for inactives: at the highest dose activity change, negative = substrate turnover; 0.01% of 390,000 active; further: potency means the concentration at half of the fitted maximal effect; nearly all actives have a fitted effect of over 50% in size
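Rat TrxR1, dispensed at 90 nM, was prereduced with 400 uM NADPH (final) for 5 min at ~22 deg C, then incubated with compound 15 min before 400 uM selenite. A first-read NADPH fluorescence drop versus no-compound background flagged substrates.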
Numbers without * were called inactive; i = inactive; ? = inconclusive; · = no result shown; [ ] = another dose, or the depositor's remark. An excerpt weighted towards active compounds, which were near 1.5% of everything screened. Unless noted, the call rests on the fitted dose curve; in most records, active means well fitted curve in the direction sought with a large enough effect; inconclusive means small, poorly fitted or top-dose-only effect, or another doubt; inactive means no such curve, though single readings can be large; an effect the other way counts as inactive or inconclusive. On the % scale 0 is the no-effect control and ±100 the full control effect.

SMILES	GALK inhibitor	TrxR1 inh	Eya2 phos inh	CtBP-E1A blk	Six1-Eya2 inh	TrxR1 substrate
Cc1ccc(CNC(=O)c2ccc3c(c2)nc(C)n3-c2cccc(F)c2)cc1	·	1%[57.1 µM]	·	·	·	1%[57.1 µM]
C=CS(=O)(=O)c1sc(Cl)c(N2CCOCC2)c1[N+](=O)[O-]	-5%	0.32µM*	16%	-4	-9	0%
O=C(c1ccccc1F)N1c2nc(-c3ccco3)nn2C2(CCCCC2)[C@@H]2CCCC[C@@H]21	·	25µM*	·	·	·	-3%
O=C(NCc1ccccn1)c1ccc(-c2ccccc2)cc1	3%	-13%[57.1 µM]	-3%	-22	2	9%[11.4 µM]
COC(=O)CCC/C=C1/SCC(NC(=O)c2ccccc2)C1NC(C)=O (stereo not given)	6%	20%	-16%	12	-3	0%
COc1ccc(C(=O)COC(=O)c2cc(-c3cccs3)nc3ccccc23)cc1	·	62%	·	·	·	51%
Cc1nonc1C(=O)N/N=C/c1ccncc1	7%	9%	-5%	·	-7	3%
CC(=O)c1ccc(NC(=O)c2cnn3c2NC(=C2CC2)C=C3C(F)F)cc1	·	6%	·	·	·	17%
NC(=O)NC(CC(=O)NNC(=O)c1ccccn1)c1ccccc1Cl (stereo not given)	·	0%	-3%	-79*	-65*	-7%
CCc1cc(C(=O)N/N=C/c2ccc(O)cc2O)c2ccccc2n1	3%	18%	-3%	-97*	-93*	-3%
COc1cc([N+](=O)[O-])cc(/C=N/NC(=O)C(O)(c2ccccc2)c2ccccc2)c1O	3%	-11%	5%	-82*	?	-8%
Cc1ccc(C2=NN=C(NC(=O)CSc3nc(C)cc(C)n3)SC2)cc1	0%	·	1%	·	·	·
NC(=S)N/N=C/c1ccccc1	0%	-16%	4%	14	2	-10%
Cc1cc(=O)oc(C)c1C(=O)NCc1ccccn1	1%	6%	4%	?	-81*	1%
Cc1cc(=O)oc2cc(O)ccc12	·	50µM*	·	1	7	i
CCOC(=O)c1cc(C)sc1/N=C/C1=C(O)CCCC1=O	0%	20µM*	3%	2	-6	3%
Cc1ccc(C(=O)Nc2nc(-c3ccccn3)cs2)cc1S(=O)(=O)N1CCOCC1	·	-1%	5%	-92*	-91*	-8%
Cc1[nH]c2ccccc2c1C(c1ccncc1)N1CCC(C)CC1 (stereo not given)	6%	-45%	5%	-9	-13	-5%
CCOC(=O)C(CC)Sc1ccc2nnc(-c3ccc(F)cc3)n2n1 (stereo not given)	·	20%	·	·	·	19%
COCCNc1nnc(Cc2ccc(OC)c(OC)c2)c(=O)[nH]1	·	4%	3%	0	4	-6%
CCN1CCOC(=O)C1CC(=O)Nc1cc(Cl)ccc1C (stereo not given)	·	11µM*	·	·	·	4%
COc1ccc(NC(=O)Cn2c(=O)n(-c3ccc(C)cc3)c(=O)c3c2c2cc(C)ccc2n3C)cc1	·	-3%	·	·	·	-4%
COC(=O)c1ccc(NCc2cc(O)ccc2O)cc1O	·	?	·	1	-19	-13%
CN(C)/[N+]([O-])=N/Oc1ccc([N+](=O)[O-])cc1C(F)(F)F	·	17%	·	·	·	4%[0.457 µM]
COc1ccccc1NC1=C(NC(C)=O)C(=O)c2ccccc2C1=O	8%	4.5µM*	2%	1	-4	5%
SMILES	GALK inhibitor	TrxR1 inh	Eya2 phos inh	CtBP-E1A blk	Six1-Eya2 inh	TrxR1 substrate
CCOc1cccc(-c2nn3c(-c4cc(C)[nH]n4)nnc3s2)c1	1%	15%	4%	-71*	?	8%[57.1 µM]
CCCCCCCN1C(Nc2ccccc2)=NC[C@@H]1Cc1ccccc1	·	11%	6%	-2	-5	1%
O=C(Cc1ccc([N+](=O)[O-])cc1)c1c(O)cc(O)cc1O	6%	3.5µM*	?	-1	-15	4%
CCOC(=O)C1=C(C)N=c2s/c(=C3/C(=O)Nc4ccccc43)c(=O)n2C1c1ccc(C)cc1 (stereo not given)	1%	45µM*	1%	-14	-17	-19%
Oc1cc(NCc2ccccc2)cc2cccnc12	·	·	6%	·	·	·
COc1ccc(C(=O)C(C)C(C)=O)c(OCc2ccccc2)c1OC (stereo not given)	·	4%	·	-10	14	-2%
O=C(COC(=O)c1ccc(O)cc1)NCCC1=CCCCC1	10%	8%[57.1 µM]	-15%	·	5	7%[0.0914 µM]
CN(CCOC(=O)/C=C/c1ccco1)Cc1ccccc1	0%	45µM*	6%	·	-14	-1%
O=C(CNC(=O)c1ccccc1Br)N/N=C/c1cccs1	-1%	8%	1%	·	-10	-3%
CCOc1ccc(CN(C)C(=O)CCl)cc1	0%	18µM*	-4%	0	2	13%[57.1 µM]
OCCn1c(CSc2nnc(-c3ccco3)n2-c2ccccc2)nc2ccc(Cl)cc21	-3%	20µM*	-12%	6	0	6%
CCCCn1cnc2c(Sc3c([N+](=O)[O-])ncn3C)nc(N)nc21	·	2.8µM*	·	-8	-6	-6%
O=C(N/N=C/c1cccc2nccnc12)c1ccccc1O	-5%	10%	6%	-76*	-89*	-5%
Cc1cc(C)nc(NN2C(=O)C=CC2=O)n1	-3%	7.9µM*	-9%	·	0	12%
CC(=O)N(C(C)=O)N1C(=O)c2cccc3c(N4CCOCC4)ccc(c23)C1=O	12%	-7%	?	·	7	-13%
CC(CCC(C)[n+]1cccc(Br)c1)[n+]1cccc(Br)c1 (stereo not given)	·	-5%	·	·	·	7%
c1ccc(CNc2nc(-c3ccccn3)nc3ccccc23)cc1	0%	8%	-1%	-77*	?	-1%
CCOC(=O)C1CCN(C(c2ccc(C)cc2)c2sc3nc(-c4ccco4)nn3c2O)CC1 (stereo not given)	·	10%[57.1 µM]	·	·	·	2%[57.1 µM]
CS(=O)(=O)Nc1ccc(-c2ccc(/C=C3\SC(N)=NC3=O)o2)cc1	·	2%	6%	-68*	?	-3%
CCOC(=O)C(C(=O)OCC)C(C(=O)OCC)N1CCOCC1 (stereo not given)	-2%	1.3µM*	-9%	12	1	6%
Cc1cccc(OCC(=O)NCC(=O)N/N=C/c2ccccc2)c1	-3%	7%	-7%	3	-2	1%
COc1cccc(-c2cn3c(n2)sc2cc(C(=O)NCCCc4ccccc4)ccc23)c1	·	21%	·	·	·	10%
